Measured values: PubChem BioAssay (Tox21)
Results filed as inconclusive are left out. Entries that show only a call come without a potency. Unmarked numbers belong to inactive results. Active and inactive are the calls of the source. Unless noted, calls come from the whole dose curve; as a rule, active = well fitted curve in the direction sought with a large enough effect in the repeat runs; inconclusive = weak or mixed curves; inactive = no such curve, though single readings can be large; an effect the other way counts as inactive or inconclusive.

What was measured:
[1] = qHTS assay to identify small molecule agonists of the peroxisome proliferator-activated receptor delta (PPARd) signaling pathway - cell viability counter screen (AID 743211); note: nearly all actives have a fitted effect of over 55% in size
Outline: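 Tox21 library compounds, delivered in DMSO, were incubated 17 h with PPARd-bla HEK293H cells; cytotoxicity was taken from CellTiter-Glo luminescence read 30 min after reagent addition.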

[2] = molecular target: Peroxisome proliferator-activated receptor delta (Homo sapiens) (UniProt Q03181); assay: qHTS assay to identify small molecule agonists of the peroxisome proliferator-activated receptor delta (PPARd) signaling pathway (AID 743212; calls by dose curve)
Sequence of Peroxisome proliferator-activated receptor delta (Homo sapiens) (Q03181 whole entry, looked up): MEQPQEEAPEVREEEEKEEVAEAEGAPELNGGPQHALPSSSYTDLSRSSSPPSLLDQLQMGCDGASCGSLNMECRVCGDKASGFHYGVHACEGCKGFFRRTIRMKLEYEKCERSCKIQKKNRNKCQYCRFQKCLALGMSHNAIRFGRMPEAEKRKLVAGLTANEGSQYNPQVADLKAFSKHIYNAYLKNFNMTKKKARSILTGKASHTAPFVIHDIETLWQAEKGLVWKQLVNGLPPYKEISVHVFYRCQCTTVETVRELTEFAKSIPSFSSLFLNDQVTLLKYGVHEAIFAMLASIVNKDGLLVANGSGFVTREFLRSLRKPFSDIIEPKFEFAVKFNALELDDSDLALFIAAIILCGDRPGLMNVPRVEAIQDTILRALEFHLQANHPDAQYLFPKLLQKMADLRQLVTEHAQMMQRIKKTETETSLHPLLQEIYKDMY
Outline: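 HEK293H UAS-bla reporter cells, human PPARd system; compounds delivered in DMSO after 5 h plating, then at 37 C. Beta-lactamase FRET read, 2 h RT substrate step.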

[3] = qHTS assay to identify small molecule antagonists of the peroxisome proliferator-activated receptor delta (PPARd) signaling pathway - cell viability counter screen (AID 743213); note: nearly all actives have a fitted effect of over 50% in size
Outline: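 PPARd-bla HEK293H cells were treated with compounds plus agonist L165041 (300 nM final) for 17 h at 37 C. Viability was then read in the same wells by CellTiter-Glo luminescence after 30 min at room temperature.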

[4] = molecular target: Peroxisome proliferator-activated receptor delta (Homo sapiens) (UniProt Q03181); assay: qHTS assay to identify small molecule antagonists of the peroxisome proliferator-activated receptor delta (PPARd) signaling pathway (AID 743215; active = well fitted inhibition curve with a large enough effect in the signal ratio in the repeat runs, not every such curve was filed as active; the % refers to the signal ratio;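 note: cells stimulated with agonist L165041 at 300 nM final during compound exposure; series mostly up to about 62 µM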)
Outline: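 Inhibition of L165041-driven (300 nM final) PPARd signaling is scored in HEK293H UAS-bla cells. Exposure lasts 17 h at 37 C; beta-lactamase activity is then read by FRET substrate fluorescence after 2 h at room temperature.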

[5] = molecular target: Bile acid receptor (Homo sapiens) (UniProt Q96RI1); assay: qHTS assay to identify small molecule antagonists of the farnesoid-X-receptor (FXR) signaling pathway (AID 743217; active = well fitted inhibition curve with a large enough effect in the signal ratio in the repeat runs, not every such curve was filed as active; the % refers to the signal ratio)
Sequence of Bile acid receptor (Homo sapiens) (Q96RI1 whole entry, looked up): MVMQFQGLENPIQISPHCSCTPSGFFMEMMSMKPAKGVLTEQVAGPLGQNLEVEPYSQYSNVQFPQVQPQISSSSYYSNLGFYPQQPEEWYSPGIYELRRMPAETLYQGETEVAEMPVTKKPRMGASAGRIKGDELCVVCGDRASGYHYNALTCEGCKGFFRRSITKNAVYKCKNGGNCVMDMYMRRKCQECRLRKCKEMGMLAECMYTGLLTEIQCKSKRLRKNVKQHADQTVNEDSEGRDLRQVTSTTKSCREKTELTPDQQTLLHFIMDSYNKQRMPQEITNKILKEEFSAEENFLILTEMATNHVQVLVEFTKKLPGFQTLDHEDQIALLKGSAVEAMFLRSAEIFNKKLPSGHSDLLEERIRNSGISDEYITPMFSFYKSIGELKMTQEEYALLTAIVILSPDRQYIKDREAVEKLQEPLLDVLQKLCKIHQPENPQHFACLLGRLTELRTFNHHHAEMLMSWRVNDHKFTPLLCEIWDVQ
Outline: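 Antagonist mode against 50 uM (final) chenodeoxycholic acid stimulation in FXR-bla HEK 293T cells, 16 h at 37 °C. Inhibition detected as reduced beta-lactamase activity via LiveBLAzer B/G FRET fluorescence after 2 h at room temperature.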

[6] = qHTS assay to identify small molecule agonists of the farnesoid-X-receptor (FXR) signaling pathway - cell viability counter screen (AID 743218); note: nearly all actives have a fitted effect of over 45% in size
Outline: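 Cytotoxicity counter-screen run in parallel, same wells: FXR-UAS-bla HEK 293T cells dosed 16 h at 37 C, viability read by CellTiter-Glo luminescence after 30 min at room temperature.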

[7] = molecular target: Bile acid receptor (Homo sapiens) (UniProt Q96RI1); assay: qHTS assay to identify small molecule agonists of the farnesoid-X-receptor (FXR) signaling pathway (AID 743220; active = well fitted activation curve with a large enough effect in the signal ratio in the repeat runs, not every such curve was filed as active; the % refers to the signal ratio)
Outline: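 Beta-lactamase reporter under UAS control in GeneBLAzer FXR HEK 293T cells (5000/well) measured with LiveBLAzer FRET substrate after 2 h at room temperature. Compound exposure lasted 16 h at 37C.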

[8] = qHTS assay to identify small molecule antagonists of the farnesoid-X-receptor (FXR) signaling pathway - cell viability counter screen (AID 743221; active = well fitted cell-killing curve with a large enough effect in the repeat runs, not every such curve was filed as active; note: nearly all actives have a fitted effect of over 50% in size)
Outline: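 Cytotoxicity is taken from ATP luminescence (CellTiter-Glo, 30 min, room temperature) in FXR-bla HEK 293T cells previously incubated 16 h at 37 C with compound and chenodeoxycholic acid at 50 uM final.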

[9] = molecular target: Vitamin D3 receptor (Homo sapiens) (UniProt P11473); assay: qHTS assay to identify small molecule agonists of the vitamin D receptor (VDR) signaling pathway (AID 743222; calls by dose curve)
Sequence of Vitamin D3 receptor (Homo sapiens) (P11473 whole entry, looked up): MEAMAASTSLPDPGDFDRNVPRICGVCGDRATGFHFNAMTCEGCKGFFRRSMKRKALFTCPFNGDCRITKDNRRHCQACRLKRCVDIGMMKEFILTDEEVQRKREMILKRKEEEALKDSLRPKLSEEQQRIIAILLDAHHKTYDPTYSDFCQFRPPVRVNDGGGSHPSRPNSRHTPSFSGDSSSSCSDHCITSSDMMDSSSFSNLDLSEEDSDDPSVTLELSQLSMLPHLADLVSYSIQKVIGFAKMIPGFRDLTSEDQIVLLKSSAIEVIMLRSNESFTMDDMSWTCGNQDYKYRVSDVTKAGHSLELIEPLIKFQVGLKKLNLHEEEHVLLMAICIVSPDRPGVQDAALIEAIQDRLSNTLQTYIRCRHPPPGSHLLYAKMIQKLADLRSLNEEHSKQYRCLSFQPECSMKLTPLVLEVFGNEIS
Outline: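 Quantitative HTS agonist-mode screen: compounds in DMSO were pin-transferred onto VDR-bla cells and incubated 16 h at 37C, 5% CO2. Reporter activity was detected with LiveBLAzer B/G FRET substrate after 2 h at room temperature.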

[10] = qHTS assay to identify small molecule agonists of the vitamin D receptor (VDR) signaling pathway - cell viability counter screen (AID 743224); note: series mostly up to about 63 µM; nearly all actives have a fitted effect of over 50% in size
Outline: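 Viability is measured in the same wells as the VDR-bla reporter assay: after 16 h compound treatment and 2 h substrate loading, CellTiter-Glo is added and luminescence read 30 min later.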

[11] = qHTS assay to identify small molecule agonists of the NFkB signaling pathway (AID 1159509; active = well fitted curve in the direction sought with a large enough effect in the signal ratio in the repeat runs, not every such curve was filed as active; the % refers to the signal ratio; note: series mostly up to about 61 µM)
Outline: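 NFkB-bla ME-180 cells with a beta-lactamase reporter under an NF-kB response element were plated overnight, treated with compounds in DMSO for 5 hr at 37 C, then loaded with FRET substrate for 1.5 hr at room temperature.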

[12] = qHTS assay to identify small molecule agonists of the NFkB signaling pathway - cell viability counter screen (AID 1159515; calls by dose curve; note: series mostly up to about 61 µM; nearly all actives have a fitted effect of over 55% in size)
Outline: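 Multiplexed viability readout: after the 5 hr compound exposure and 1.5 hr FRET substrate step, CellTiter-Glo reagent went into the same NFkB-bla ME-180 wells; ATP luminescence was measured after 30 min at room temperature.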

[13] = qHTS assay to identify small molecule agonists of the endoplasmic reticulum stress response signaling pathway (AID 1159516; active = well fitted activation curve with a large enough effect in the signal ratio in the repeat runs, not every such curve was filed as active; the % refers to the signal ratio)
Outline: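 Tox21 10K library screened in quantitative HTS format on ESRE-bla HeLa cells, a beta-lactamase reporter under ER stress response element control; 5 hr treatment, FRET read.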

[14] = qHTS assay to identify small molecule agonists of the endoplasmic reticulum stress response signaling pathway - cell viability counter screen (AID 1159517; calls by dose curve; note: series mostly up to about 61 µM; nearly all actives have a fitted effect of over 50% in size)
Outline: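 Cells, HeLa ESRE-bla; density, 1,500/well; dosing, 5 hr at 37 C, 5% CO2; readout, CellTiter-Glo luminescence after 30 min RT.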

[15] = qHTS assay to identify small molecule antagonists of the retinoid-related orphan receptor gamma (ROR-gamma) signaling pathway - cell viability counter screen (AID 1159520); note: nearly all actives have a fitted effect of over 50% in size; note: potency is the fitted concentration of half-maximal effect
Outline: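 Cytotoxicity was read from cellular ATP (CellTiter-Glo luminescence) after 16 hr at 37 C with 1 uM doxycycline induction. The inducer was added 2 hr after compound transfer to Tet-on ROR gamma CHO cells.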

[16] = molecular target: Nuclear receptor ROR-gamma (Homo sapiens) (UniProt P51449); assay: qHTS assay to identify small molecule antagonists of the retinoid-related orphan receptor gamma (ROR-gamma) signaling pathway (AID 1159521)
Outline: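 Inducible-expression reporter assay: doxycycline (1 uM final) switched on RORγ in CHO cells bearing a ROR response element-luciferase construct, with test compounds present from 2 h beforehand. Decreased luminescence after 16 h defined antagonist activity.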

[17] = qHTS assay to identify small molecule agonists of the AP-1 signaling pathway - cell viability counter screen (AID 1159525; calls by dose curve; note: nearly all actives have a fitted effect of over 55% in size)
Outline: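 Luminescent ATP readout (Cell Titer Glo, 30 min RT), normalised to DMSO and tetra n-octyl ammonium bromide controls. Cells were ME-180 AP-1-bla in 0.5% dialyzed FBS Opti-MEM, with a 5 h, 37 °C compound exposure.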

[18] = qHTS assay to identify small molecule agonists of the AP-1 signaling pathway (AID 1159526; calls by dose curve)
[19] = molecular target: Vitamin D3 receptor (Homo sapiens) (UniProt P11473); assay: qHTS assay to identify small molecule antagonists of the vitamin D receptor (VDR) signaling pathway (AID 743223; active = well fitted inhibition curve with a large enough effect in the signal ratio in the repeat runs, not every such curve was filed as active; the % refers to the signal ratio)
Outline: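 Quantitative HTS in VDR-bla reporter cells stimulated with 1alpha,25-dihydroxyvitamin D3, 3 nM final. Compound exposure 16 h, 37C, 5% CO2. Read-out: beta-lactamase FRET substrate fluorescence, 2 h RT.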

[20] = qHTS assay to identify small molecule antagonists of the vitamin D receptor (VDR) signaling pathway - cell viability counter screen (AID 743225); note: nearly all actives have a fitted effect of over 50% in size
Outline: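 Same-well multiplex: following 16 h treatment of HEK 293T cells carrying a UAS-driven beta-lactamase reporter with compound and agonist (3 nM final), and a 2 h FRET substrate step, CellTiter-Glo was added and luminescence read after 30 min.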

SMILES	Potency [1]	outcome [2]	Potency [3]	outcome [4]	outcome [5]	outcome [6]	outcome [7]	Potency [8]	outcome [9]	outcome [10]	outcome [11]	outcome [12]	outcome [13]	outcome [14]	Potency [15]	Potency [16]	outcome [17]	Potency [18]	outcome [19]	outcome [20]
CC1(C)SC(C)(C)SC(C)(C)S1	inactive	inactive	inactive	inactive	inactive	inactive	inactive	inactive	inactive	inactive	inactive	inactive	inactive	inactive	inactive	inactive	inactive	inactive	–	–
CCCCCCC(=O)OCC	inactive	inactive	inactive	inactive	–	inactive	–	inactive	inactive	–	inactive	inactive	inactive	inactive	inactive	inactive	inactive	inactive	inactive	inactive
COC(=O)CCCCCCCCC(=O)OC	inactive	inactive	inactive	inactive	–	inactive	inactive	inactive	inactive	inactive	inactive	inactive	inactive	inactive	inactive	inactive	inactive	inactive	inactive	inactive
Oc1cc(O)c2c(c1)O[C@H](c1ccc(O)c(O)c1)[C@H](O)C2	inactive	inactive	inactive	inactive	–	inactive	–	–	inactive	–	inactive	inactive	inactive	inactive	inactive	inactive	inactive	inactive	inactive	inactive
Cc1ccccc1Br	inactive	inactive	inactive	inactive	inactive	inactive	inactive	inactive	inactive	inactive	inactive	inactive	inactive	inactive	inactive	inactive	inactive	inactive	inactive	inactive
NC(=O)Nc1nc2ccccc2[nH]1	inactive	inactive	inactive	inactive	inactive	inactive	inactive	inactive	inactive	inactive	inactive	inactive	inactive	inactive	inactive	inactive	inactive	inactive	inactive	–
CCC(C)(C)C1CCC(OC)CC1 (stereo not given)	inactive	inactive	inactive	inactive	inactive	inactive	inactive	inactive	inactive	inactive	inactive	inactive	inactive	inactive	48.6 µM (active)	inactive	inactive	inactive	inactive	inactive
CSc1ccc(C=O)cc1	inactive	inactive	inactive	inactive	–	–	–	inactive	inactive	–	inactive	inactive	inactive	inactive	inactive	inactive	inactive	inactive	inactive	inactive
